Screens: PubChem BioAssay, National Center for Advancing Translational Sciences (NCATS)
Hits are enriched below; roughly 4.2% of the tested compounds scored in any of these assays.
ClpP mod = qHTS Assay for Activators of ClpP; purified B. subtilis ClpP, FRET peptide cleavage, 20 min; Potency, µM (highest dose often 57.5 µM), for inactives: at the top dose activity change, negative = active; actives 1.9% (n = 340,000); AID 651965, 2013; active = well fitted falling curve with a large enough effect; inconclusive = small, poorly fitted or top-dose-only effect; inactive = no such curve, though single readings can be large or run the other way; note: potency is the fitted concentration of half-maximal effect; the source files actives as falling curves though it sought activators and does not explain the sign; nearly all actives have a fitted effect of over 65% in size
Target sequence (P80244 whole entry, looked up): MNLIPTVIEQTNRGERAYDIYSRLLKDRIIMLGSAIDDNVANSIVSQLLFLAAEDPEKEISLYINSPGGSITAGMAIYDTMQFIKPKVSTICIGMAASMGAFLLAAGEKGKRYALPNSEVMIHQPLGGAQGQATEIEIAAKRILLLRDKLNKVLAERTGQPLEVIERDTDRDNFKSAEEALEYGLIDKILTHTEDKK
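ClpP 10 microg/mL final, pH 8 Tris/KCl buffer with BSA, glycerol, Tween-20; compound pinned in; FRET-FV substrate; RT 20 min; Ex320/Em430; ΔFRET vs ADEP 5.8 microM, DMSO, no enzyme.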
TCR activator = activates T cell receptor signaling | primary human leukocytes, anti-CD3, IL-2 HTRF, 48 h | Potency, µM (highest dose often 9.22 µM), for the others: top-dose activation of IL-2 secretion, actives largely listed as activators | 330,000 tested, under 10 active | AID 504894; note: % of control where 0% means no effect
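TCR engagement came from a-CD3 beads alone, with compounds added to primary human leukocytes for 48 hr. Secreted IL-2 bridged europium cryptate- and d2-labelled anti-IL-2 antibodies, giving FRET emission at 665nm after 320nm excitation.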
Sfp inh = Sfp phosphopantetheinyl transferase inhibition | Q9F4F7 | Biochemical Sfp PPTase activity, qHTS | Potency, µM, for inactives: largest response in the series, negative = inhibition, hits mostly inhibitors | actives 3.5% (n = 310,000);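 note: the enzyme is Sfp with the accession as filed and its product quenches rhodamine fluorescence; potency is the fitted concentration of half-maximal effect; 0% = enzyme reaction without inhibitor and -100% = no enzyme wells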
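Compounds were incubated with enzyme (final 15 nM) for 15 min at room temperature before substrate addition started the reaction. Fluorescence at 525 nm excitation, 598 nm emission was recorded immediately and after 30 minutes.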
uPA surface inh = cell surface uPA generation inhibition. cell surface uPA generation assay, qHTS. actives 0.31% (n = 330,000). Potency, µM (titrated, usually from 38.3 µM), inactives show at the top dose activity change, negative = inhibition, actives largely listed as inhibitors; active = well fitted inhibition curve with a large enough effect; inconclusive = small, poorly fitted or top-dose-only effect; inactive = no such curve, though single readings can be large or run the other way; tested in mouse RAW 264.7 cells; note: potency is the fitted concentration of half-maximal effect; % is set by controls: 0 for no effect and ±100 for the full control effect; nearly all actives have a fitted effect of over 55% in size
The depositor's hits bear a star; u = inconclusive; x = no result shown; [ ] = remark or other dose. Unless noted, calls come from the whole dose curve; as a rule, active = well fitted curve in the direction sought with a large enough effect; inconclusive = small, poorly fitted or top-dose-only effect, or another doubt; inactive = no such curve, though single readings can be large; an effect the other way counts as inactive or inconclusive.

SMILES	ClpP mod	TCR activator	Sfp inh	uPA surface inh
CC1=C(SCCC#N)S/C(=C2\SC(C)=C(SCCC#N)S2)S1	-2.0%	7.5%	7.94µM*	-18.2%
COc1ccc(NC(=O)c2c(NCc3ccc(N(C)C)cc3)sc3c2CCC3)cc1	0.4%	x	x	x
C=C1C=C(C)n2ncc(C(=O)Nc3ccc(C)cn3)c2N1	-4.7%	x	x	x
O=C(COc1ccccc1Cl)Nc1ccc2[nH]c(=O)[nH]c2c1	15.8µM*	0.0%	x	1.0%
Cc1ccccc1OC(C)C(=O)NCCCN1CCOCC1 (centres undefined)	-1.0%	-1.4%	13.7%	4.9%
Cc1ccc(/C=N/n2c(-c3cccc(Cl)c3)n[nH]c2=S)o1	x	0.7%	-7.9%	2.3%
COC(=O)c1ccccc1NC(=O)c1cc2sccc2n1C	31.6µM*	1.3%	5.9%	x
COc1ccc(OC)c(C(=O)c2c(C)oc3cc([N+](=O)[O-])c(O)c([N+](=O)[O-])c23)c1	x	-6.9%	56.2µM*	2.7%
CCOC(=O)C1CCN(c2c(C(=O)c3ccccc3)cnc3ccc(Cl)cc23)CC1	-0.5%	0.9%	7.0%	6.7%
Cc1ccccc1C(=O)Nc1cccc(NC(=O)c2ccc(F)cc2)c1	x	-1.9%	11.4%	-0.9%
COc1cc(CNCc2ccccn2)ccc1OCc1cccc(Cl)c1	-1.8%	3.2%	79.4µM*	0.8%
COCCNc1ncnc2ccc(-c3ccccc3C)cc12	x	x	79.4µM*	x
COc1ccc2[nH]c(=O)c(CN(Cc3cccnc3)C(=O)Nc3ccccc3)cc2c1	31.6µM*	-3.6%	8.9%	0.0%
Cc1ccc(C(=O)CC2(O)C(=O)N(Cc3ccc4c(c3)OCO4)c3ccccc32)cc1 (centres undefined)	15.8µM*	-2.3%	1.5%	-10.7%
O=C(CCn1nnc2ccccc21)Nc1nnc(COc2ccccc2F)s1	-0.3%	-2.0%	-14.7%	-0.4%
Cn1c(=O)cc(SCC(=O)Nc2cccc(C#N)c2)c2ccc(Cl)cc21	-2.6%	x	x	x
Clc1ccc2c(c1)C(N1CCNCC1)Cc1ccccc1S2 (centres undefined)	-8.4%	-4.9%[46.1 µM]	-16.1%	-7.0%
Cc1cc(C)c2c(N)c(C(=O)NC3CCCC3)sc2n1	x	-2.6%	11.2%	2.9%
COc1cccc(/C=N/NC(=O)CC2C(=O)NN=C2C)c1OC (centres undefined)	u	9.6%	22.8%	-2.5%
C=CCC(CC=C)(CNC(=O)C(=O)Nc1ccc(C)cc1)c1ccccc1	2.0%	x	x	x
COc1cccc(CN2CCN(Cc3cc(OC)c(OC)cc3OC)CC2)c1	-6.8%	-1.5%	56.2µM*	4.2%
COc1cccc(NC(=O)N2CCC(n3c(C)nc4cccnc43)CC2)c1	-0.2%	x	x	x
CCn1ccc(C(=O)NC2C(=O)N3C(C(=O)O)=C(C)CSC23)n1 (centres undefined)	-1.4%	1.6%	31.6µM*	-7.3%
Cc1[nH]c(=S)[nH]c(=O)c1CCC1OCCO1	-1.9%	2.7%	79.4µM*	-0.7%
Nc1c(C(=O)NCCN2CCOCC2)c2nc3ccccc3nc2n1CCc1ccccc1	u	-0.2%	-14.6%	8.9%
SMILES	ClpP mod	TCR activator	Sfp inh	uPA surface inh
C(=N\NC1=Nc2cccc3cccc1c23)/c1ccccn1	1.0%	2.6%	44.7µM*	u
CCCCCCCC#Cc1ccccc1/C=N/S(=O)c1ccc(C)cc1 (centres undefined)	-7.7%	4.0%	25.1µM*	u
O=C(Nc1ccc(Oc2ccc3ccccc3c2)cc1)c1ccco1	15.8µM*	-8.7%	7.6%	-1.6%
CCCC(C)c1nnc(NC(=O)C(=O)OCC)s1 (centres undefined)	x	-1.9%	20µM*	-0.1%
Cn1c(=O)c2c(nc(SCc3cccnc3)n2Cc2ccccc2)n(C)c1=O	-1.6%	-1.6%	79.4µM*	-4.2%
COc1ccccc1-c1nnc(Nc2nc3c(OC)cccc3s2)o1	35.5µM*	-1.3%[46.1 µM]	17.6%	-17.6%
COc1cc(-c2nc(C(N)=O)c3c(n2)n(-c2cccc(C)c2)c(=O)n3C)cc(OC)c1OC	22.4µM*	x	x	x
CSc1ccc(-c2cc(=O)c3ccccc3o2)cc1	10µM*	x	-3.8%	-14.8%
CN(C)c1cccc(/C=C(\C#N)c2ccccc2)c1	-0.1%	-79.5%	-6.2%	u
Cc1ccc(C(=O)CSc2nc(C)cc(C)c2C(=O)Nc2cccc(C)c2)cc1	-4.5%	x	x	x
O=C(N/N=C/c1ccc2c(c1)OCO2)C(=O)Nc1cccc(Cl)c1	x	1.2%	10.5%	-6.4%
CCOC(=O)c1c(C)nc(C)c2c(=O)oc3ccccc3c12	0.4%	0.8%	13.7%	-3.3%
COCC(=O)n1nc(-c2ccccc2)nc1NCc1ccccc1	x	-0.5%	10.0%	0.4%
COc1ccc(C(=S)N2CCOCC2)cc1OC(=O)c1ccccc1Cl	x	-3.8%	56.2µM*	-1.5%
O=C(NCc1ccccc1)C(c1ccccc1)n1c(=O)c(-c2cc3ccccc3[nH]2)nc2ccccc21 (centres undefined)	3.2%	x	x	x
Cc1ccc(NC(=O)C(C)c2cccc(C(=O)c3ccccc3)c2)cc1O (centres undefined)	20µM*	-3.3%[46.1 µM]	13.9%	-7.2%
CC(C)[C@H]1COCCS(=O)(=O)N1Cc1cccc([N+](=O)[O-])c1	0.7%	x	x	x
COc1ccc(OC)c(CNC(=O)c2nn(C)c3c2CSc2ccccc2-3)c1	-0.2%	x	x	x
COC(=O)C1=C(C(=O)OC)[C@@H]2N(Cc3ccccc3)c3ccccc3[C@@]23C[C@@H](C(=O)OC)N(S(=O)(=O)c2ccc4c(c2)OCCN4C)C3=N1	x	x	-8.7%	x
Cc1cccc(OC(=O)Nc2ccc(C(=O)O)c(O)c2)c1	4.0%	x	x	x
Cc1ccc2nc(-c3ccc(NC(=O)C4CCCO4)cc3)[nH]c2c1 (centres undefined)	31.6µM*	2.7%	8.3%	x
Cc1ccc(NC(=O)Nc2sc(=S)n(C)c2C)cc1	0.6%	1.2%	56.2µM*	6.0%
NS(=O)(=O)c1ccc(CCNC(=O)C2CCCCN2S(=O)(=O)c2ccccc2)cc1 (centres undefined)	0.1%	3.5%	12.4%	0.5%
O=C(O)CCCCCNC(=O)/C(=C\c1ccco1)NC(=O)c1ccco1	-1.2%	-0.1%	-14.8%	10.0%
COc1ccc(-c2nc(CS(=O)CC(=O)NCc3ccc(C)cc3)c(C)o2)cc1OC (centres undefined)	4.0%	-1.2%	7.4%	-6.7%
SMILES	ClpP mod	TCR activator	Sfp inh	uPA surface inh
COc1ccc(-n2nc3ccc(NS(C)(=O)=O)cc3n2)cc1Cl	28.2µM*	-4.4%	16.7%	1.5%
Cc1ccc(OCC(=O)Nc2c(C)ccc3nsnc23)cc1	-4.4%	6.4%	6.5%	2.7%
Cc1ccc(NC(=O)CN2C(=O)S/C(=C/c3ccc(-c4cccc(C(=O)O)c4)o3)C2=O)cc1	x	1.2%	-17.2%	15.9%
O=C(Nc1cccnc1)c1ccc([N+](=O)[O-])s1	-1.6%	0.9%	x	4.47µM*
Cc1ccc(/C=C/C(=O)OCc2nc(N)nc(Nc3ccccc3C)n2)o1	-1.6%	-5.2%	79.4µM*	2.9%
O=C(N=C1SC2CS(=O)(=O)CC2N1c1ccccc1Cl)C1CCCO1 (centres undefined)	-3.1%	5.9%	13.8%	0.1%
CC(=O)c1ccccc1NC(=O)COC(=O)c1ccccc1NC(=O)c1ccccc1	7.5%	3.5%[46.1 µM]	28.2µM*	-0.6%
Oc1ccc(/C=N/Nc2ccc(Cl)nn2)c(O)c1O	0.7%	-0.4%	10µM*	u
COc1ccc(-c2nc(CS(=O)CC(=O)NCc3ccc(F)cc3)c(C)o2)cc1OC (centres undefined)	28.2µM*	x	x	x
Cc1cccc(CS(=O)(=O)Cc2ccc(C(=O)NCCCN3CCCC3)o2)c1	0.1%	10.3%	-10.7%	x
CCN(CC)c1ccc2c(C)c(CO)c(=O)oc2c1	x	-3.5%	15.6%	-2.6%
COc1cccc2sc(NN)nc12	x	5.6%	50.1µM*	3.3%
COc1ccccc1N1CCN(C(=O)c2ccc3c(c2)NC(=O)C(CSCc2ccccc2C)N3)CC1 (centres undefined)	x	x	50.1µM*	x
